Compounds without any hit were thinned out: in the full panel of roughly 79,000, 15% have a hit. A number with no mark means an inactive call. Active and inactive are the calls of the source. Cut-off read from the data, not from the text of the source: active = growth inhibition above about 70%; inactive = the rest.
Assay: NCI Yeast Anticancer Drug Screen. Data for the rad14 strain (AID 159);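 note: 0% = growth of vehicle-treated control cultures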
Conditions: S. cerevisiae rad14 strain growth inhibition; at 11.0 µM; active compounds read high
Summary of the method: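 Here, inhibition of yeast growth was measured after compound exposure, using a strain with a genetic defect in DNA damage repair and vehicle-treated cultures as the reference.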

SMILES | growth inhibition
CCOP(=O)(OCC)C(Cc1ccccc1)N=C(c1ccccc1)c1ccccc1 (stereo not drawn) | -8%
CCc1ncnc2cc(OCC3CO3)c(OC)cc12 (stereo not drawn) | 46%
CCOC(=O)[C@H]1Nc2ccccc2C2c3ccccc3CC21 (stereo partly drawn) | 1%
O=CNc1ccc2c(c1)C(=O)c1ccccc1-2 | 14%
CCOc1ccc2c(c1)c(CC(=O)O)cn2C | 20%
OC1CSCCCSCCSCCCSC1 | -28%
N#Cc1c(N)[nH]c2ccc(Sc3ccccc3)cc12 | 7%
Cc1ccc(-c2ccc(Nc3c4ccccc4nc4ccccc34)cc2)cn1 | -4%
c1ccc2c(c1)NC(NC1Nc3ccccc3N1)N2 | 3%
OC(COc1cccc2ccccc12)CN1CCOCC1 (stereo not drawn) | 45%
CCC/C(Cl)=N\OC(=O)Nc1ccc(Br)cc1 | 90% (active)
COc1ccc(/C=C2\SC(=S)N(/C=C/c3nc4ccccc4[nH]c3=O)C2=O)cc1OC | 26%
O=C(NNc1ccnc2cc(Cl)ccc12)/C(=C\c1ccccc1Cl)NC(=O)c1ccccc1 | 1%
CSC1=NNC(SC)=NN1 | 36%
Cc1c(C2=C(Br)C(=O)N(C)C2=O)c(=O)n(C)c(=O)n1C | 28%
NCCNc1ccc(NCCN)c2c1C(=O)c1c(O)ccc(O)c1C2=O | 18%
Cn1c(=O)c(-c2ccccc2)c(N=[N+]=[N-])c2ccccc21 | 5%
CCCCCCCCCCCCCCCCCCOCC(O)COP(=O)(O)OCC1OC(n2cc(F)c(=O)[nH]c2=O)CC1O (stereo not drawn) | -5%
CCS(=O)(=O)c1ccc(/C=C/C=N/NC(=S)NCC(C)C)cc1 | 0%
CCC(=O)Oc1c(Cl)cc(Cl)c2ccccc12 | 0%

SMILES | growth inhibition
COc1cc2c3c(cccc3c1)C(=O)N(CCN(C)C)C2=O | -24%
CN(C)c1ccc(C(C#N)=C(C#N)C#N)cc1 | 10%
O=C(CCCN1CCC2(CC1)CC(=O)N(N1CCCCCC1)C2=O)c1ccc(F)cc1 | 64%
O=C1C2C(C(=O)N1c1ccc(OCc3ccccc3)cc1)C1c3ccccc3C2C2CCCCN21 (stereo not drawn) | 4%
CCN(CC)CCC(=O)c1ccc(Oc2ccc(F)cc2)cc1 | 51%
O=Nc1c(NO)ccc2nn(-c3ccccc3)nc12 | 97% (active)
CC(=O)SCCC[Si](C)(C)CCCSC(C)=O | 0%
O=C(O)C1CCCCC1c1c2ccc(=O)c(O)c-2oc2c(O)c(O)ccc12 (stereo not drawn) | -9%
Cc1ccc(NN(NC(=O)OC(C)C)C(=O)OC(C)C)cc1 | -1%
O=C1c2ccccc2C(=O)c2cc(CBr)ccc21 | 12%
Cc1c(C(Cc2ccccc2N(C)C(=O)/C=C\C(=O)O)c2c[nH]c3ccccc23)c2ccccc2n1C (stereo not drawn) | -14%
CC(C)/C(Cl)=N\OC(=O)Nc1ccc(F)cc1 | 11%
O=C1OC(=O)C2CCCC3CCCC1C32 (stereo not drawn) | 47%
CCOC(=O)C(NC(=O)c1ccccc1)(N1CCN(c2cc3c(cc2F)c(=O)c(C(=O)O)cn3C2CC2)CC1)C(F)(F)F (stereo not drawn) | 4%
COc1ccc(NC(=S)N/N=C(\c2ccccc2)c2ccccn2)cc1 | -6%
C=CCC1=C(C)C(OC(=O)/C=C/c2ccccc2)CC1=O (stereo not drawn) | 4%
NNc1c(F)c(F)cc(F)c1F | -27%
COP(=O)(OC)/C(=C\C1=CN(C(c2ccccc2)(c2ccccc2)c2ccccc2)CN1)NC=O | -5%
COC(=O)c1cc(-c2ccc(C)cc2)[nH]c(=O)c1C#N | -6%

Same assay, conditions: S. cerevisiae rad14 strain growth inhibition; at 33.0 µM; active compounds read high

SMILES | growth inhibition
CCOP(=O)(OCC)C(Cc1ccccc1)N=C(c1ccccc1)c1ccccc1 (stereo not drawn) | 73% (active)
CCc1ncnc2cc(OCC3CO3)c(OC)cc12 (stereo not drawn) | 85% (active)
CCOC(=O)[C@H]1Nc2ccccc2C2c3ccccc3CC21 (stereo partly drawn) | 22%
O=CNc1ccc2c(c1)C(=O)c1ccccc1-2 | 46%
CCOc1ccc2c(c1)c(CC(=O)O)cn2C | 57%
OC1CSCCCSCCSCCCSC1 | -36%
N#Cc1c(N)[nH]c2ccc(Sc3ccccc3)cc12 | 95% (active)
Cc1ccc(-c2ccc(Nc3c4ccccc4nc4ccccc34)cc2)cn1 | 75% (active)
c1ccc2c(c1)NC(NC1Nc3ccccc3N1)N2 | 12%
OC(COc1cccc2ccccc12)CN1CCOCC1 (stereo not drawn) | 49%
CCC/C(Cl)=N\OC(=O)Nc1ccc(Br)cc1 | 98% (active)
COc1ccc(/C=C2\SC(=S)N(/C=C/c3nc4ccccc4[nH]c3=O)C2=O)cc1OC | 64%
O=C(NNc1ccnc2cc(Cl)ccc12)/C(=C\c1ccccc1Cl)NC(=O)c1ccccc1 | 3%
CSC1=NNC(SC)=NN1 | 87% (active)
Cc1c(C2=C(Br)C(=O)N(C)C2=O)c(=O)n(C)c(=O)n1C | 47%
NCCNc1ccc(NCCN)c2c1C(=O)c1c(O)ccc(O)c1C2=O | 88% (active)
Cn1c(=O)c(-c2ccccc2)c(N=[N+]=[N-])c2ccccc21 | 93% (active)
CCCCCCCCCCCCCCCCCCOCC(O)COP(=O)(O)OCC1OC(n2cc(F)c(=O)[nH]c2=O)CC1O (stereo not drawn) | 63%
CCS(=O)(=O)c1ccc(/C=C/C=N/NC(=S)NCC(C)C)cc1 | 5%
CCC(=O)Oc1c(Cl)cc(Cl)c2ccccc12 | 9%

SMILES | growth inhibition
COc1cc2c3c(cccc3c1)C(=O)N(CCN(C)C)C2=O | -3%
CN(C)c1ccc(C(C#N)=C(C#N)C#N)cc1 | 11%
O=C(CCCN1CCC2(CC1)CC(=O)N(N1CCCCCC1)C2=O)c1ccc(F)cc1 | 73% (active)
O=C1C2C(C(=O)N1c1ccc(OCc3ccccc3)cc1)C1c3ccccc3C2C2CCCCN21 (stereo not drawn) | 35%
CCN(CC)CCC(=O)c1ccc(Oc2ccc(F)cc2)cc1 | 79% (active)
O=Nc1c(NO)ccc2nn(-c3ccccc3)nc12 | 98% (active)
CC(=O)SCCC[Si](C)(C)CCCSC(C)=O | 14%
O=C(O)C1CCCCC1c1c2ccc(=O)c(O)c-2oc2c(O)c(O)ccc12 (stereo not drawn) | 19%
Cc1ccc(NN(NC(=O)OC(C)C)C(=O)OC(C)C)cc1 | 1%
O=C1c2ccccc2C(=O)c2cc(CBr)ccc21 | 53%
Cc1c(C(Cc2ccccc2N(C)C(=O)/C=C\C(=O)O)c2c[nH]c3ccccc23)c2ccccc2n1C (stereo not drawn) | -13%
CC(C)/C(Cl)=N\OC(=O)Nc1ccc(F)cc1 | 13%
O=C1OC(=O)C2CCCC3CCCC1C32 (stereo not drawn) | 87% (active)
CCOC(=O)C(NC(=O)c1ccccc1)(N1CCN(c2cc3c(cc2F)c(=O)c(C(=O)O)cn3C2CC2)CC1)C(F)(F)F (stereo not drawn) | 3%
COc1ccc(NC(=S)N/N=C(\c2ccccc2)c2ccccn2)cc1 | 65%
C=CCC1=C(C)C(OC(=O)/C=C/c2ccccc2)CC1=O (stereo not drawn) | 5%
NNc1c(F)c(F)cc(F)c1F | -21%
COP(=O)(OC)/C(=C\C1=CN(C(c2ccccc2)(c2ccccc2)c2ccccc2)CN1)NC=O | 65%
COC(=O)c1cc(-c2ccc(C)cc2)[nH]c(=O)c1C#N | -19%
